In the library only some 19% were active in any assay of this set; here they are far more common.
DT40 TDP1 CPT: growth inhibition of DT40 Tdp1-/-;hTDP1 cells with camptothecin (screen for TDP1 inhibitors); Potency, µM (titrated, usually from 46.2 µM), actives largely listed as inhibitors; chicken DT40 Tdp1-/-;hTDP1 cells + 20 nM CPT, ATP luminescence, 48 h; hit rate 12% among 420,000; also: nearly all actives have a fitted effect of over 55% in size
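Chicken DT40 Tdp1-/- cells complemented with human TDP1, 400 cells/well, exposed to compounds plus 20 nM camptothecin for at least 48 h at 37 C; viability read as ATP content by CellTiter-Glo luminescence.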
HT1080-NT tox: kills 2HG-producing HT-1080-NT fibrosarcoma cells; Potency, µM (series often up to 46.1 µM), actives largely listed as cytotoxic; AID 686970; HT-1080-NT fibrosarcoma viability, CellTiter-Glo ATP luminescence, 48 h; hit rate 1.6% among 360,000;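 also: NT is the 2HG producing partner of a matched IDH1 knockdown line; nearly all actives have a fitted effect of over 55% in size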
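HT-1080-NT fibrosarcoma cells (2HG-overproducing), 750 cells/well in RPMI with 5% FBS, dosed after 2 h and incubated 48 h at 37C. CellTiter-Glo luminescence normalized to DMSO and no-cell wells; concentration-response curves fitted and classed.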
HT1080 IDH1KD tx: HT-1080 IDH1 knockdown cell toxicity (counter line); Potency, µM (series often up to 46.1 µM), usual class: cytotoxic; hit rate 2% among 360,000; HT-1080 IDH1 knockdown viability, ATP luminescence, 48 h
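Viability of IDH1-knockdown HT-1080 fibrosarcoma cells was assessed by CellTiter-Glo after 48 h at 37 °C with titrated compound; concentration-effect curves were classified by fit quality and response size.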
IL1B secr inh: blocks inflammasome-driven IL-1 beta release. THP-1 LPS/ATP IL-1B secretion, AlphaLISA, 16 h; stronger effect = lower value. activity change, % at 57.5 µM. hit rate 4.7% among 360,000; in the data active = activity change below about -50%; inconclusive = mostly about -30% to -49%
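Secreted IL-1B measured by AlphaLISA bead assay after 16 h compound exposure of THP-1 cells; compounds (final up to 57.5 uM) added 1 h before LPS (250 ng/mL) and ATP (1.25 mM) stimulation; lower signal means less secretion.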
TDP1 cell noCPT: qHTS for Inhibitors of human tyrosyl-DNA phosphodiesterase 1 (TDP1): qHTS in cells in absence of CPT | DT40 Tdp1-/- hTDP1 cells, no CPT, ATP luminescence, 48 h | Potency, µM (titrated, usually from 46.2 µM), most hits filed as inhibitors | hit rate 15% among 420,000; also: nearly all actives have a fitted effect of over 55% in size
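Growth of hTDP1-complemented DT40 Tdp1-knockout cells is measured by ATP luminescence after at least 48 hr compound exposure at 37 °C, with DMSO substituting for the 20 nM CPT used in the parallel screen.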
A number is an active result; i = inactive; ? = inconclusive; nt = no result given; [ ] = dose if it differs, or a comment. Unless noted, calls follow the shape of the dose curve; as a rule, active = well fitted curve in the direction sought with a large enough effect; inconclusive = small, poorly fitted or top-dose-only effect, or another doubt; inactive = no such curve, though single readings can be large; an effect the other way counts as inactive or inconclusive.

SMILES	DT40 TDP1 CPT	HT1080-NT tox	HT1080 IDH1KD tx	IL1B secr inh	TDP1 cell noCPT
CCc1cccc(NC(=O)Nc2ccc3c(c2)N(C)C(=O)c2ccccc2S3)c1	?	nt	nt	nt	23µM
COc1cc2c(cc1CNC[C@H]1O[C@@H](n3ccc(N)nc3=O)[C@H](O)[C@@H]1O)OCO2	i	i	i	i	i
CCOC(=O)CN1C(=O)C(C)(C)Oc2ccc(C(=O)Nc3ccccc3)cc21	?	i	i	i	?
CCCCCCn1c(=O)n2n(c1=O)[C@@H]1CN(S(=O)(=O)c3ccc(C)cc3)C[C@]1(O)[C@@H](OC(=O)NCc1ccc(OC)c(OC)c1)C2	?	i	i	?	?
Cc1cccc(CNc2ncnc3ccc(-c4ccoc4)cc23)c1	21µM	nt	nt	nt	13µM
CCn1cc(C(=O)NCCc2ccccc2)c(=O)c2cc(S(=O)(=O)N3CCCC3)ccc21	?	i	i	i	18µM
CC(Cc1cccs1)NC(=O)CCCn1nnnc1CN1CCOCC1 (stereo not drawn)	i	i	i	i	i
CSc1ccc(S(=O)(=O)NCC(=O)OCC(=O)N2CCCC2=O)cc1[N+](=O)[O-]	?	i	i	-96	?
COc1ccc(NC(=O)c2cc(-c3ccccc3Cl)on2)cc1	i	i	i	i	?
CC(C)(C)c1nc(NCCN2CCOCC2)c2nnn(Cc3ccccc3Cl)c2n1	10µM	i	i	i	10µM
COc1ccc(CNC(=O)CCc2c(C)nc3nc(CNC(=O)OC(C)(C)C)nn3c2C)cc1	i	nt	nt	nt	i
NC(=O)CC(NC(=O)c1cccc(Br)c1)c1ccc(N2CCN(c3ccccn3)CC2)c([N+](=O)[O-])c1 (stereo not drawn)	15µM	i	i	i	13µM
CCS(=O)(=O)Nc1cccc(-c2ccc3nnc(-c4cccnc4)n3n2)c1	21µM	i	i	-54	?
Cc1cccc(S(=O)(=O)NC(=O)C2(C)CCN2C(=O)Cc2cccs2)c1 (stereo not drawn)	i	i	i	i	?
COCCOC(=O)c1[nH]c2c(c1C)C(=O)CC(c1ccc(OC)c(OC)c1)C2 (stereo not drawn)	?	i	i	i	i
CN(C)S(=O)(=O)c1ccc(C(=O)NCCSc2c(-c3ccc(Cl)cc3)[nH]c3ccccc23)cc1	4.1µM	nt	nt	nt	5.2µM
O=P(O)(O)OCC(O)CO (stereo not drawn)	i	nt	nt	nt	i
O=C(CSc1nc(=O)n(CCN2CCOCC2)c2c1CCCC2)Nc1cccc([N+](=O)[O-])c1	?	i	i	i	?
O=[N+]([O-])c1cccc(-c2nnc(-c3ccccc3)o2)c1	i	i	i	i	i
CCOc1ccc(S(=O)(=O)N2CCCC(C(=O)N3CCOCC3)C2)cc1 (stereo not drawn)	i	i	i	i	i
Cc1ccc(S(=O)(=O)Nc2ccccc2C(=O)Nc2nc(-c3ccc(F)cc3)cs2)cc1	3.3µM	?	?	i	2.6µM
O=C(N/N=C/c1cc(Br)cc(Br)c1O)c1ccncc1	2.6µM	?	?	i	0.65µM
C=CC[C@@H](CC(=O)N[C@H](CO)Cc1ccccc1)C(=O)N[C@H](COC(=O)[C@H](CC=C)CC(=O)OC(C)(C)C)Cc1c[nH]c2ccccc12	?	?	?	i	?
COc1ccc(NC(=O)CSC2=C(C#N)C(c3ccco3)C(C(=O)Nc3nc4ccccc4s3)=C(C)N2)cc1 (stereo not drawn)	?	i	i	i	?
CC(=O)N1CCc2c(sc(NC(=O)CSc3ccccc3)c2-c2nc3ccccc3s2)C1	13µM	nt	nt	nt	10µM
SMILES	DT40 TDP1 CPT	HT1080-NT tox	HT1080 IDH1KD tx	IL1B secr inh	TDP1 cell noCPT
Cc1ccccc1Cn1c(CN2CCCC(C)C2)nc2c1c(=O)n(C)c(=O)n2C (stereo not drawn)	8.2µM	nt	nt	nt	5.8µM
O=C(c1cc(F)c(F)cc1Cl)N1CCN(c2ncccn2)CC1	i	i	i	i	i
C=C1/C=C(\C)C(C)(O)CC(O)CC(=O)C(O)C(O)C(C)CC(C)OC(=O)/C(C)=C/CC/C=C/C(OC)C(O)CC(C)C1 (stereo not drawn)	?	i	i	-53.4	?
CCCn1c(=O)c(C(=O)NNS(=O)(=O)c2ccc(C)cc2)c(O)c2ccccc21	?	?	32.6µM	i	?
CCOC(=O)c1cccc(NC(=O)c2cc3cc4ccc(C)cc4nc3s2)c1	15µM	nt	nt	nt	15µM
O=C(c1n[nH]c2c1CCCC2)N1CCC(n2c(C3CCCO3)nc3ccccc32)CC1 (stereo not drawn)	i[9.04 µM]	nt	nt	nt	i
COc1ccc(C2(c3ccc(OC)cc3)NC(=O)N(CC(=O)Nc3cc(C)ccc3OC)C2=O)cc1	18µM	i	?	i	?
OC(Cc1cccc(Br)c1)c1ncc(-c2ccccc2C(F)(F)F)[nH]1 (stereo not drawn)	?	?	?	i	?
BrC(=C\c1ccccc1)/C=N/N1CCN(c2ccccn2)CC1	0.326µM	i	i	-85.1	2.59µM
CC1C/C(=C/c2ccccn2)C(=O)/C(=C/c2ccccn2)C1 (stereo not drawn)	0.52µM	0.65µM	0.58µM	-54	0.52µM
CC(C)Oc1ccc(C(=O)NC2(C(F)(F)F)NC(=O)N(CCCc3ccccc3)C2=O)cc1 (stereo not drawn)	?	i	?	-64	?
CCn1c2ccccc2c2cc(/C=N/NC(=O)c3ccc(O)cc3)ccc21	23µM	?	?	i	26µM
COC(=O)c1cc(S(=O)(=O)N2CCN(c3ccccc3OC)CC2)cn1C	i	i	i	i	?
O=C(COC(=O)c1cccnc1SCC(=O)NCc1ccccc1)NCc1ccccc1	23µM	i	?	i	?
COc1ccc(C(C)=O)cc1CSc1nnc(Nc2ccccc2C)s1	?	?	i	i	?
Clc1cccc(-c2nc3ccc(Cl)cn3c2Cc2ccsc2)c1	?	i	i	i	?
OC[C@@H]1CN(Cc2cccs2)C[C@H](n2cnc3c(N4CCCC4)ncnc32)O1	i	i	i	i	i
Cc1c(C(=O)OCc2ccccc2)[nH]c2c1C(=O)CC(c1ccc(N(C)C)cc1)C2 (stereo not drawn)	?	nt	nt	nt	i
O=C(CCCN=C1NS(=O)(=O)c2ccccc21)OCC(=O)c1ccc(F)cc1	i	i	i	i	i
Cc1cccc(NC(=O)c2ccc3c(c2)OCCO3)c1	i	?	i	i	?
CCCCOc1ccc(C(=O)NCC(c2ccc(Cl)cc2)N2CCOCC2)cc1 (stereo not drawn)	14.6µM	nt	nt	nt	20.6µM
COc1ccc(S(=O)(=O)NCCc2csc(-c3ccc(F)cc3)n2)cc1	11.6µM	nt	nt	nt	14.6µM
N/C(=N\OC(=O)c1cccc([N+](=O)[O-])c1)c1ccccn1	?	i	i	i	i
CCOC(=O)c1c(S(=O)(=O)N2CCCC(C(=O)Nc3ccc(C)cn3)C2)c(C)n(C)c1C (stereo not drawn)	?	i	i	i	?
CCOc1ccc2nc(S(=O)(=O)NC(=O)C3(C)CCN3C(=O)c3cc(C)n(C)n3)sc2c1 (stereo not drawn)	i	i	i	i	i
